Values joined by “and” are separate entries in the source; they are usually repeats but may differ in a detail not shown here. Equal entries are not always repeated. Records with an inconclusive call do not appear. Active and inactive are the calls of the source. Calls follow the shape of the dose curve; as a rule, active = well fitted curve in the direction sought with a large enough effect; inconclusive = small, poorly fitted or top-dose-only effect, or another doubt; inactive = no such curve, though single readings can be large; an effect the other way counts as inactive or inconclusive.
What was measured:
[1] = qHTS of pediatric cancer cell lines to identify multiple opportunities for drug repurposing: Primary screen for Rh18 cells (AID 1347102); also: nearly all actives have a fitted effect of over 65% in size; also: potency is read from the fitted curve at half-maximal effect
In short: (§1)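 Viability after 48 h compound treatment at 37C, 500-1,000 cells/well, read as ATP luminescence with CellTiter-Glo. Primary screens used 11-point (MIPE, 0.78 nM-46 µM) or 8-point (NPC, 0.59 nM-46 µM) final concentrations; follow-up screens used 11-point dilutions.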

[2] = qHTS of pediatric cancer cell lines to identify multiple opportunities for drug repurposing: Primary screen for OHS-50 cells (AID 1347103); also: nearly all actives have a fitted effect of over 40% in size; also: potency is read from the fitted curve at half-maximal effect
In short: (§2)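 Cells (500-1,000/well) rested 5 h, then received compounds for 48 h; metabolically active cells were measured by CellTiter-Glo luminescence. Final concentrations spanned up to 46 µM (MIPE, 11-point) or 0.59 nM-46 µM (NPC, 8-point) in primary screens, 11-point in follow-ups.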

[3] = qHTS of pediatric cancer cell lines to identify multiple opportunities for drug repurposing: Primary screen for RD cells (AID 1347104); also: nearly all actives have a fitted effect of over 55% in size; also: potency is read from the fitted curve at half-maximal effect
In short: (§3)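 Cells seeded at 500-1,000 cells/well in growth media, rested 5 hours at 37 degrees C, 5% CO2, then dosed; MIPE compounds at 11-point (from 0.78 nM) and NPC at 8-point (from 0.59 nM) final concentrations. Viability by CellTiter-Glo luminescence after 48 hours.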

[4] = qHTS of pediatric cancer cell lines to identify multiple opportunities for drug repurposing: Primary screen for control Hh wild type fibroblast cells (AID 1347106);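 also: series mostly up to about 46 µM; a drop in luminescence marks cytotoxicity and a rise apparent proliferation; nearly all actives have a fitted effect of over 55% in size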
In short: as §1

[5] = qHTS of pediatric cancer cell lines to identify multiple opportunities for drug repurposing: Primary screen for Rh30 cells (AID 1347107); also: series mostly up to about 46 µM; nearly all actives have a fitted effect of over 75% in size
In short: as §1

[6] = qHTS of pediatric cancer cell lines to identify multiple opportunities for drug repurposing: Confirmatory screen for NB1643 cells (AID 1347109); also: nearly all actives have a fitted effect of over 45% in size; also: potency is read from the fitted curve at half-maximal effect
In short: as §1

[7] = qHTS of pediatric cancer cell lines to identify multiple opportunities for drug repurposing: Confirmatory screen for A673 cells (AID 1347110);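 also: cells exposed to compound for 48 h before the viability read; nearly all actives have a fitted effect of over 65% in size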; also: potency is read from the fitted curve at half-maximal effect
In short: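 qHTS titration format: primary MIPE 0.78 nM-46 µM (11 pts), NPC 0.59 nM-46 µM; confirmation 11 pts. 48 h, CTG luminescence.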

[8] = qHTS of pediatric cancer cell lines to identify multiple opportunities for drug repurposing: Confirmatory screen for NB-EBc1 cells (AID 1347115);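 also: cells exposed to compound for 48 h before the viability read; nearly all actives have a fitted effect of over 45% in size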; also: potency is read from the fitted curve at half-maximal effect
In short: as §1

[9] = qHTS of pediatric cancer cell lines to identify multiple opportunities for drug repurposing: Confirmatory screen for SJ-GBM2 cells (AID 1347116); also: nearly all actives have a fitted effect of over 60% in size; also: potency is read from the fitted curve at half-maximal effect
In short: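 Viability measured as metabolically active cells via CellTiter-Glo luminescence following 48 hours of compound exposure, 11-point dilutions in confirmatory testing. 500-1,000 cells/well plated 5 hours before dosing; controls were DMSO and 2.3 µM bortezomib.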

[10] = qHTS of pediatric cancer cell lines to identify multiple opportunities for drug repurposing: Confirmatory screen for MG 63 (6-TG R) cells (AID 1347119); also: nearly all actives have a fitted effect of over 55% in size; also: potency is read from the fitted curve at half-maximal effect
In short: as §1

[11] = qHTS of pediatric cancer cell lines to identify multiple opportunities for drug repurposing: Confirmatory screen for control Hh wild type fibroblast cells (AID 1347121); also: nearly all actives have a fitted effect of over 70% in size
In short: as §1

[12] = qHTS of pediatric cancer cell lines to identify multiple opportunities for drug repurposing: Confirmatory screen for RD cells (AID 1347124);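 also: cells exposed to compound for 48 h before viability readout; nearly all actives have a fitted effect of over 65% in size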
In short: as §1

[13] = qHTS of pediatric cancer cell lines to identify multiple opportunities for drug repurposing: Confirmatory screen for Rh18 cells (AID 1347125); also: nearly all actives have a fitted effect of over 55% in size; also: potency is read from the fitted curve at half-maximal effect
In short: as §1

[14] = qHTS of pediatric cancer cell lines to identify multiple opportunities for drug repurposing: Primary screen for MG 63 (6-TG R) cells (AID 1347105); also: nearly all actives have a fitted effect of over 50% in size; also: potency is read from the fitted curve at half-maximal effect
In short: as §3

[15] = qHTS of pediatric cancer cell lines to identify multiple opportunities for drug repurposing: Primary screen for Rh41 cells (AID 1347108);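 also: series mostly up to about 46 µM; luminescence drop marks cytotoxic hits; nearly all actives have a fitted effect of over 70% in size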
In short: as §3

[16] = qHTS of pediatric cancer cell lines to identify multiple opportunities for drug repurposing: Confirmatory screen for BT-12 cells (AID 1347112); also: nearly all actives have a fitted effect of over 55% in size; also: potency is read from the fitted curve at half-maximal effect
In short: as §1

[17] = qHTS of pediatric cancer cell lines to identify multiple opportunities for drug repurposing: Confirmatory screen for BT-37 cells (AID 1347117); also: nearly all actives have a fitted effect of over 55% in size; also: potency is read from the fitted curve at half-maximal effect
In short: as §1

[18] = qHTS of pediatric cancer cell lines to identify multiple opportunities for drug repurposing: Confirmatory screen for U-2 OS cells (AID 1347122); also: nearly all actives have a fitted effect of over 65% in size
In short: as §1

[19] = qHTS of pediatric cancer cell lines to identify multiple opportunities for drug repurposing: Primary screen for BT-12 cells (AID 1347101); also: nearly all actives have a fitted effect of over 25% in size; also: potency is read from the fitted curve at half-maximal effect
In short: as §2

[20] = qHTS of pediatric cancer cell lines to identify multiple opportunities for drug repurposing: Confirmatory screen for LAN-5 cells (AID 1347113); also: nearly all actives have a fitted effect of over 65% in size; also: potency is read from the fitted curve at half-maximal effect
In short: as §1

Measured: Potency

Cc1cc(=O)c2c(O)c3c(O)cc(=O)c4c3c3c(cc(O)c1c23)C(C)(C)C=4O
inactive: [1] | [4]
active: [2] 1.51 µM and 2.43 µM | [3] 2.06 µM and 3.72 µM

COc1cc(C(C)=O)ccc1OCCCN1CCC(c2noc3cc(F)ccc23)CC1
inactive: [1] | [4] | [5] | [6] | [7] | [8] | [9] | [10] | [11] | [12] | [13]
active: [2] 21.7 µM and 19.5 µM

Nc1nc(Cl)nc2c1ncn2[C@H]1C[C@H](O)[C@@H](CO)O1
inactive: [1] | [4] | [15] | [16] | [11] | [18] | [13]
active: [2] 15.3 µM | [14] 29.6 µM | [6] 2.08 µM | [7] 3.69 µM | [17] 0.208 µM | [10] 16.5 µM

O=C1CCc2ccc(OCCCCN3CCN(c4cccc(Cl)c4Cl)CC3)cc2N1
active: [2] 6.92 µM and 24.3 µM
inactive: [1] | [3] | [14] | [4] | [5] | [15]

CCCCC(CC)COC(=O)C(C#N)=C(c1ccccc1)c1ccccc1 (centres undefined)
active: [2] 13.8 µM and 24.3 µM
inactive: [1] | [4] | [5]

CN(C)C(=O)[C@H](O)[C@H](Cc1ccccc1)NC(=O)c1cc2cc(Cl)ccc2[nH]1
inactive: [2] | [4]

Cc1cccc(C)c1OCC(=O)N[C@@H](Cc1ccccc1)[C@@H](O)C[C@H](Cc1ccccc1)NC(=O)[C@H](C(C)C)N1CCCNC1=O
inactive: [1] | [14] | [4] | [5]
active: [2] 27.3 µM

CC(=O)N1CCN(c2ccc(OC[C@H]3CO[C@](Cn4ccnc4)(c4ccc(Cl)cc4Cl)O3)cc2)CC1
inactive: [4]
active: [19] 24.3 µM

CN(C)c1ccc(O)c2c1C[C@H]1C[C@H]3[C@H](N(C)C)C(=O)C(C(N)=O)=C(O)[C@@]3(O)C(=O)C1=C2O
inactive: [1] | [2] | [3] | [14] | [4] | [5] | [15] | [6] | [7] | [16] | [20] | [8] | [9] | [17] | [11] | [18] | [12] | [13]

CC(C)Oc1ccc2c(=O)c(-c3ccccc3)coc2c1
inactive: [1] | [3] | [14] | [4] | [5]

Clc1ccc(C(Cn2ccnc2)OCc2c(Cl)cccc2Cl)c(Cl)c1 (centres undefined)
active: [2] 19.5 µM and 24.3 µM
inactive: [1] | [14] | [4] | [5] | [15]

Oc1ccc(-c2nc(-c3ccc(F)cc3)c(-c3ccncc3)[nH]2)cc1
active: [3] 29.6 µM | [6] 0.928 µM | [7] 1.17 µM | [16] 11.7 µM | [20] 1.04 µM | [8] 5.22 µM | [9] 2.33 µM | [17] 0.737 µM | [10] 14.7 µM | [13] 23.3 µM
inactive: [19] | [4] | [11] | [18] | [12]

Cc1cccc(CN2CCN(C(c3ccccc3)c3ccc(Cl)cc3)CC2)c1 (centres undefined)
active: [2] 24.6 µM and 24.3 µM
inactive: [1] | [14] | [4] | [5] | [15]

O=c1cc(N2CCOCC2)oc2c(-c3ccccc3)cccc12
inactive: [4]
active: [2] 2.73 µM

Clc1ccc(C(Cn2ccnc2)OCc2ccsc2Cl)c(Cl)c1 (centres undefined)
active: [1] 37.6 µM | [2] 24.3 µM | [6] 14.7 µM | [7] 20.8 µM | [16] 16.5 µM | [20] 20.8 µM | [17] 7.37 µM | [13] 14.7 µM
inactive: [14] | [4] | [5] | [15] | [9] | [11]

CC(C)[N+]1(C)[C@@H]2CC[C@H]1CC(OC(=O)C(CO)c1ccccc1)C2 (some centres undefined)
active: [3] 29.6 µM
inactive: [19] | [14] | [4]
